Measurements as given in PubChem BioAssay AID504841 (National Center for Advancing Translational Sciences (NCATS), 2011).
Several values for one entry are separate records, joined by “and”; a condition that tells them apart may be missing. Equal values may be shown once. About 160 (15%) of roughly 1,100 compounds were called active. Another 36% or so got no clear call; they are omitted. Only a sample is shown. A number with no mark means an inactive call. Calls come from the whole dose curve; as a rule, active = well fitted inhibition curve with a large enough effect; inconclusive = small, poorly fitted or top-dose-only effect; inactive = no such curve, though single readings can be large or run the other way.

Target: ATP-dependent DNA helicase Q1 (Homo sapiens) (UniProt P46063)
Sequence (P46063 whole entry, looked up): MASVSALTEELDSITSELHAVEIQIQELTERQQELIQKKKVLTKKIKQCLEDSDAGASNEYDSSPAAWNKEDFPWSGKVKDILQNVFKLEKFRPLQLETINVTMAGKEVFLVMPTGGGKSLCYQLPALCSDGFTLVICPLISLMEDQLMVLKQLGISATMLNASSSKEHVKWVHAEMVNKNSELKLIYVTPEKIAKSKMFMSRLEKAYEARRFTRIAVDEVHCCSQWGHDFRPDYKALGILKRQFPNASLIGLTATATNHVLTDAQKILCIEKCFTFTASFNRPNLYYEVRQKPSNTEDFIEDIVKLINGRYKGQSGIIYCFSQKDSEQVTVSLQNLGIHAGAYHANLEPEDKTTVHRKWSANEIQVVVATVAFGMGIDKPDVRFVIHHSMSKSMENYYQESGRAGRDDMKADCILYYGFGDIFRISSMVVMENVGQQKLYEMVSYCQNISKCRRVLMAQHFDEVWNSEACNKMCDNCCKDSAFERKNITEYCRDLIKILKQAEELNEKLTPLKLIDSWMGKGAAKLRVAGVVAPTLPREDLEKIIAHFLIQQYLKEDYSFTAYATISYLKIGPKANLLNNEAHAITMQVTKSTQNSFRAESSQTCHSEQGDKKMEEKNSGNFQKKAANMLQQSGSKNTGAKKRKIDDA
Assay: Confirmation qHTS Assay for Inhibitors of RecQ-Like Dna Helicase 1 (RECQ1) - Round 2 Cherry Picks; note: nearly all actives have a fitted effect of over 50% in size
Details: recombinant RECQ1 DNA unwinding, red fluorescence; series mostly up to 119 µM; activity, negative = inhibition: at the top concentration
Description: Survival of cells and the faithful propagation of the genome depend on elaborate mechanisms of detecting and repairing DNA damage. Treatment of advanced cancer relies on radiation therapy or chemotherapy, which kill cancer cells by causing extensive DNA damage. It is often found, that cancer cells develop resistance to therapy through enhanced activity of DNA repair functions; this has led to an increased interest in developing drugs that interfere with DNA repair, which could sensitize cancer cells to conventional therapy. This validation qHTS assay pertains to human RECQ1, which is important in resolving abnormal DNA structures formed during replication or homologous recombination. Shutting down the expression of RECQ1 leads to chromosomal instability and higher radiation sensitivity in cultured cells. […] The validation assay was a fluorescence quenching based kinetic qHTS for RECQ1 Helicase DNA unwinding. The activity was measured as ATP-dependent separation of a 20-bp DNA duplex extended by 30-nt single-stranded tails (forked duplex). The forked DNA substrate was tagged with rhodamine fluorophore (carboxytetramethyl rhodamine, TAMRA) and BHQ-2 (Black Hole Quencher 2) dark quencher. Strand separation results in an increase in the fluorescence of TAMRA (excitation 525 nm, emission 598 nm). This substrate construct operates in a red-shifted region where very few compound library members have been noted to fluoresce (PubChem AIDs 593 and 594). An additional feature of the assay is the inclusion of 2.5 ug/ml poly (dIdC), to reduce interference by compounds such as DNA intercalators, a major source of false inhibitors. NIH Chemical Genomics Center [NCGC] NIH Molecular Libraries Probe Centers Network [MLPCN] MLPCN Grant: MH087284-01 Assay Submitter (PI): Opher Gileadi, Structural Genomics Consortium, University of Oxford
Three uL of reaction buffer (25 mM Tris-HCl (pH 8.0), 5 mM NaCl, 2 mM MgCl2, 1mM DTT, 0.01% Tween- 20, and 2.5 ug/ml poly(dI-dC), including enzyme (50 nM RECQ1T1), were dispensed into a 1536-well Greiner black assay plate via solenoid-valve based nanoliter dispensers. Compounds (23 nl each in columns 5-48) and control (23 nl each in column 2 as dose-response) were transferred via a Kalypsys pintool equipped with a 1536-pin array. The plates were incubated for 15 min at room temperature, and then 1 ul of substrates (200 nM DNA and 2 mM ATP, final concentrations) was added to start the reaction. The plate was transferred into a ViewLux high-throughput CCD imager where the reaction progress was measured in a discontinuous kinetic mode (two reads spaced 2 hours apart, with intermediate room temperature incubation of the covered assay plate) by using standard red-fluorescence optics (excitation filter 525 nm, emission filter 598 nm). Enzyme-free and vehicle (DMSO) controls were included for signal normalization.
% is set by controls: 0 for no effect and ±100 for the full control effect; potency is the fitted concentration of half-maximal effect.

SMILES | activity, negative = inhibition [%] | Potency
CN1C(=O)/C(=C/c2ccco2)SC1=Nc1cccc(C(=O)O)c1 | -25.9 | –
O=C(CN1CCN(c2ccc(O)cc2)CC1)Nc1cc(S(=O)(=O)N2CCOCC2)ccc1Cl | -16.7 | –
Oc1ccc(N=Cc2sc3ccccc3c2Cl)cc1 | -11.5 | –
COc1ccc2[nH]c3c(C)c4cc[n+](C)cc4c(C)c3c2c1 | – | 2.51 µM (active)
CCc1cc(C(c2ccccc2OC)N2CCOCC2)c(NC(=O)c2ccccc2)s1 (stereo not drawn) | -9.28 | –
Cc1cccc(-n2nc3c(c2NC(=O)c2ccc(Br)o2)CSC3)c1C | -41.9 | –
COC(C(=O)Nc1ccc(S(=O)(=O)Nc2ccc(C)c(C)c2)cc1)c1ccccc1 (stereo not drawn) | -14.3 | –
COCCNC(=O)Nc1ccc2nc(-c3ccco3)c(-c3ccco3)nc2c1 | -28.3 | –
CCc1ccc2nc3sc(C(=O)Nc4nnc(CC)s4)c(N)c3cc2c1 | – | 39.8 µM (active)
COc1c(O)cc2oc(-c3ccc(O)c(O)c3)cc(=O)c2c1O | – | 4.47 µM (active) and 2 µM (active)
NC1=NC(=O)C(Cc2cccc(Cl)c2Cl)S1 (stereo not drawn) | -8.17 | –
COc1ccc(Cl)cc1C(=O)NNC(=S)NC(=O)/C=C/c1ccco1 | -2.87 | –
CC(Oc1cccc(NC(=O)c2cccs2)c1)C(=O)c1ccccc1 (stereo not drawn) | -15.7 | –
COc1ccc(OCC(=O)Nc2nnc(-c3ccco3)s2)cc1 | -18.5 | –
Cc1ccc(Cc2cnc(N)s2)o1 | -4.53 | –
COc1ccc(NC(=O)CSc2nc(NS(=O)(=O)c3ccc(C)cc3)cc(=O)[nH]2)cc1 | -17.4 | –
Oc1c(C=Nc2cccc3nsnc23)ccc2ccccc12 | – | 39.8 µM (active)

SMILES | activity, negative = inhibition [%] | Potency
O=C(CSc1ccc(-c2ccco2)nn1)NCc1ccc2c(c1)OCO2 | -23.4 | –
CC(C)Cn1c(N)c(C(=O)NCc2cccs2)c2nc3ccccc3nc21 | -24.6 | –
CCCCOC(=O)c1ccc(NC(c2ccc(C)cc2)P(=O)(OC)OC)cc1 (stereo not drawn) | -16.6 | –
COc1cc(C(=O)NCc2nnc(SCC(=O)Nc3nc4ccc(C)cc4s3)o2)cc(OC)c1OC | -7.03 | –
COc1cccc(NC(=S)C(C#N)=C2N(C)c3ccccc3N2C)c1 | -0.219 | –
COc1ccc(/C(N)=N/OC(=O)CCCc2ccccc2)cc1 | -17.6 | –
c1ccc2c(NC3C4CC5CC(C4)CC3C5)nc(N3CCOCC3)nc2c1 (stereo not drawn) | -24.3 | –
Cc1ccnc2nc(C(=O)Nc3nnc(-c4ccccc4)o3)nn12 | -16.8 | –
CCC(c1nnnn1Cc1ccco1)N(Cc1cc2cc(OC)ccc2[nH]c1=O)C1CCCCC1 (stereo not drawn) | -21.4 | –
O=C(NCCN1C(=O)S/C(=C\c2cccnc2)C1=O)c1ccc(S(=O)(=O)N2CCCC2)cc1 | -0.658 | –
CCN(CC)c1ccc2oc(=O)c(C)nc2c1 | – | 50.1 µM (active)
CCC(C)Cn1c(O)cc2nn(-c3nc4ccccc4s3)c(=O)c-2c1C (stereo not drawn) | 0.169 | –
CC(C)C1N=C2c3ccccc3N=C(SCC(=O)c3ccc(O)c(O)c3)N2C1=O (stereo not drawn) | – | 3.16 µM (active)
O=C1c2ccccc2C(=O)N1Cc1cc(-c2ccccc2Cl)no1 | -18 | –
O=C(NCCCN1CCCCCC1)c1ccc(N2CCCC2=O)cc1 | -2.14 | –
COC(=O)Cc1cc(=O)n(-c2nc3ccccc3s2)[nH]1 | -11.9 | –
